Measured values reported in the supplement of paper PMC12632987.

Target: GABARAPL2, P60520
Experiment: median log2 fold change of GCK-ALFA target abundance (FLAG IP / Myc IP barcode read proportion) (log2 ratio); each designed protein is fused to an ALFA-tag nanobody in HEK293 cells to bring the named protein to FLAG-tagged glucokinase (GCK); Myc marks an untargeted standard; higher = target protein stabilised (more abundant)
Conditions: target protein: 3xFLAG-MCP-GCK-ALFA reporter; HEK293 landing pad (RPLP)
Procedure, shortened: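 HEK293 landing-pad cells received a recombined binder library fused to the ALFA nanobody and were induced with 2 μg mL^−1 doxycycline, then transfected with a plasmid encoding a FLAG-tagged target and a Myc-tagged standard. Lysates were collected after 48 h for anti-FLAG and anti-Myc immunoprecipitation, and the circular RNA barcodes were reverse transcribed, amplified and sequenced. Target abundance for each binder is the median log2 ratio of FLAG to Myc barcode read proportions. Barcodes had to reach a proportion of at least 10^−7 in both replicates, each binder needed at least 3 barcodes per replicate, a pseudocount of 10^−6 was applied, and the two replicates were pooled.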

GABARAPL2, P60520, sequence (P60520 whole entry, the tested form may be a part): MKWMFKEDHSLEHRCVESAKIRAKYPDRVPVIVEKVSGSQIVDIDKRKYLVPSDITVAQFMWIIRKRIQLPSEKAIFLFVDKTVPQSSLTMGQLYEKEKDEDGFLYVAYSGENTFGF

| Binder | median log2 fold change |
| --- | --- |
| GBRAPL2_54_7373 (protein) MTKVLIEATFIAEGTPEELAEVRKVALEELEKLKKELKEKFGAESKISSEEEDGVLSVTVEITTEKENLDEVLDLLEETRERIAERTGRPVSLVIGIKEL | 0.0324 |
| GBRAPL2_54_7374 (protein) MKKVEITIDYVVEGNEEELEKVEKVLKKELEELKKKLESEFNAKTKISVERENGVLTIEVDVITDEKDVDKVIDLALETAKKVSEKTGVKVSVVIGIKEL | -0.179 |
| GBRAPL2_54_7375 (protein) MKKVEIEIDYIVEGNEEELKKVREVLKKELEKMKKELEEKFNATVEVSEEYENGVLTVTVKVIVDEEHVDEVIDLALETAERVSKETGVKVNVVIGIKEL | -0.389 |
| GBRAPL2_54_7376 (protein) MKKVEIEIDYIVEGDPAELARVEAVLKKELAEMEKTLKSKFNAKTTVSSEVEDGVLTTTVTVITDESHVDEVIDLALETAERVSAETGVKVSVVIGIKEL | -0.212 |
| GBRAPL2_54_7377 (protein) MKKVEITIDYIVEGDEEELKRVREVLEKELEKMEKELKEKFNAKTEVSVEVEDGVLTVTVDVIVDEKDVDKVIDLALKTAEEVSKKTGVKVNVVIGIKEL | -0.193 |
| GBRAPL2_54_7378 (protein) MKIVEVEVDYIAQGNDEELEKVEKVAKEELAKLTEELAKKYGAKTTTSVEREDGVLSVTLTVIVKESDLDAVIDLALETAKRIEEKTGVKVSVVIGTKEL | -0.111 |
| GBRAPL2_54_7379 (protein) MKIVEVEITYLATGNEEELKKVEEVAKKKVEEFKKELEEKYGAKTTTSVEIEDGVLSYTVTVITKEENLDEVIDKALEMAKEIEKETGVKVSVVIGTKEL | -0.192 |
| GBRAPL2_54_7380 (protein) MKKVLITGEFIVEGDEESLEKVKKVAEEKSKELSEELKKKYGAESTISFEEEDGVLYITIDIITDEEAVDDVIDKLEELKKEIEKETGLKVSLVIGIEYL | 0.0537 |
| GBRAPL2_54_7381 (protein) AKKVEIVADFIVEGTPEELAKVEKVATELSKKLAEELAAKYGATSTLSFEREDGVLLLTVTIVTDESAVDDVLDRLEELRDEIEKRTGVKVNLVIGIKEL | -0.18 |
| GBRAPL2_54_7382 (protein) AKKVRITIEFIVEGNEEELEKVKKVAKELSEELAKELKEKYGATSSISFEEENGVLTITIDVITDESAVDDVIDRALELKEEIEKKTGLKVSVVIGIEYL | 0.121 |
| GBRAPL2_54_7383 (protein) AKKIEIEIDYIVEGDKESLEKVKKVFTELSKKMAEELKEKYGAETKIEFEEENGVLTGTITVITDESHVDEVIDRALELKKEIEKKTGLKVNVVIGIKEL | -0.128 |
| GBRAPL2_54_7385 (protein) MTKVLVEIDFLVEGDEEELAEVEKVLLEEIEKMKKELKEKYGAEVTVEVEREDGRLLVTVTVLTPKEAVDDVIDLAEKMRDEVEAKTGVKVHVVIGIEEL | 0.154 |
| GBRAPL2_54_7386 (protein) MKKVNITIDFVAEGDPETLAKVEEVAEKEIEKMEEELKEKYGAETERSVEREDGVLTVTVDVTVPEEAVDDVIDLALETAERISKETGVKVSVVIGAEEL | -0.458 |
| GBRAPL2_54_7387 (protein) MKIIEIEIDYIAEGDDETLDKVEKVALEEIEKLKKELKEKYGAETEIEVEREDGVLSVTVTVITKEENVDEVIDLAEETAKEISEKTGIKVSVVIGLKEL | -0.429 |
| GBRAPL2_54_7388 (protein) MKKIRITVDFIAEGNDEELAKVEKVLLEELEKFKKELKEKFNAKTEISVERENGVLTITVDVITEEKDVDEVIDLADEVAKEVEKKTGVKVSVVIGIEEL | -0.363 |
| GBRAPL2_54_7389 (protein) MKMIEIVIDYIAEGDDEELDKVEEVLLELLEEFKKELKEKYGATVEVSVEREDGVLTVTVTVIVKEEDVDDVIDLADKVAKEVEAKTGVKVSLVIGIKEL | -0.265 |

| Binder | median log2 fold change |
| --- | --- |
| GBRAPL2_54_7390 (protein) LVEVELILIVSGELPEEEIERIEELLKEKTEELLKKHSDKIEKILRFEREREDGVVLISVELLVKEEYKEEVIDELIKIAEEIREESGVEIKSVIAESSD | -0.0228 |
| GBRAPL2_63_7391 (protein) SLADKTAALLSRLGAVPLELAEAWEAAAAALTDVAAFAEAAAAAAAAINPRIDAERQAILEEAIRRALTEDDPLAVEIVSAIINNEPDEEIRALWKKLLA | 0.206 |
| GBRAPL2_63_7392 (protein) SLLDKVLKLLSRLGPVPLDLAERFEELAEELSDEEELAKAIAEAVQEDNPHIDEERRKILEEAILKALTEDSEIAIKIASAIINGAPMEEIEKLLEELKK | 0.0699 |
| GBRAPL2_63_7393 (protein) STWARVLRLILEHATIDLETAERLEAALESNASDEELFATLVEALQDIRPELTPEQARDIAAKLARLAERSEALAAEAVRRLDTMSLEEFLAHLDALVAA | 0.216 |
| GBRAPL2_63_7394 (protein) SAARKVLEALLEHAIIDLETAERLEKALEEAKSEEELRKTLVEALLDMIPELTEEEAEELADMLIELAKKSEELLKEAILALQTLSKEEALAKLKALVAE | 0.071 |
| GBRAPL2_63_7395 (protein) SAAARVLRALLEHAIVDLETAERIEEALATEKSAEALRETLVAALLDMIPELTEEEARELAAALEALARRSPELLREALRALQTLSLEEARARLAALLAA | 0.00583 |
| GBRAPL2_63_7396 (protein) MIAKKVLEILLREAILDLETAEELEKALEEEKTEEELRKALVKAILDLNPDLTEEEAEEIVELLLELAKKSEELARKAVRALSTLDNEEAFAFIKKLVAE | 0.0814 |
| GBRAPL2_63_7397 (protein) MTAKKVLEIILREAILDLETAEKLEEALKNEKTEEALREALVEAILDMRPDLTEEEAEEIVDLLLELQKKSEELAREGVRALSTLDNEEALAYLKELVAK | 0.0233 |
| GBRAPL2_63_7398 (protein) MLAKKVLEALLENAILPLDLAEELEKALETLKTEEELRETLVKAILELNPELTEEEAEEIVDLLIELAKKSEELLKEGVRALSTLDNETAKEYLKKLVAE | 0.0619 |
| GBRAPL2_63_7399 (protein) SAAKKALEALLEHAILDLDTAERLDKALENEKDEEKLRKALVEAILDINPEATEEEAERMADLLLELAKKSEAALKEAVRALSTMDLPEALAFLEALVAA | -0.0717 |
| GBRAPL2_63_7400 (protein) SAAKKALEALLEHAILDLETAERLEKALEEETDEEKLYEALVEAILDLNPEATREQAEEIADLLIELAKQSEAALKAAVRALSTVPLEEALAFLRAAVAA | -0.0605 |
| GBRAPL2_63_7401 (protein) SSVEKVLKTLLEYAVLDLDTAEKIDKALENNESDEELFKTLVEAIKDIRPDLTEEEAEEIAKLLIELAKKSEELLKEAVRKLDTMENEEFIKYLKELVEK | 0.131 |
| GBRAPL2_63_7402 (protein) SAVERVLRTLLEHAVLDLDTAERLEKALESNLSDEELFKTLVEAIKDINPELTEEEAERVARLLIALAEQSEALLVEAVRQLSTLENEEFLALLEALVAA | 0.0388 |
| GBRAPL2_63_7403 (protein) SEVEKVLKAILEYATLDLDTAERIDKALESNLSEEELFEVLVETIKDINPELTDEEAEKIAELLIELAKQSEEKLKEAVRKLQTMENEEFIAYLEELVKE | -0.012 |
| GBRAPL2_63_7404 (protein) SSAEKVLKTLLEYATLDLDTAERLEEALESNASEEELREALVEAIKDIRPDLTEEEAERVADLLIELAKQSEELLKEAVRDLDTLENDEFLKRLEELVAA | 0.0151 |
| GBRAPL2_63_7405 (protein) MTAKKVLEALLRHAILPLDTAERLDEALENEEDEEKLRETLVEAILDIRPELTPEEAEYVAEKLLALAEQSEERLAEAVRALTTLSKEEFLARLDELVAE | -0.247 |
